Source: PubChem BioAssay (NCI)
This is part of a sample that, as a whole, favours compounds with a hit. Of some 83,000 tested, about 20% had one in any assay.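 Note: values are percent growth. 100 is the growth of untreated cells, values between 100 and 0 indicate rising inhibition; between -100 and 0 indicates cell death.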 Values without a mark were called inactive. Active and inactive are the calls of the source.

These compounds were tested on OVCAR-4 ovarian (assay: NCI-60 one-dose screen, 48 h (100 = growth as untreated, 0 = no growth, -100 = all killed)). Conditions: 10 µM.
Experimental: Growth inhibition of the OVCAR-4 human tumor cell line is measured as a screen for anti-cancer activity. Cells are grown in 96 well plates and exposed to the test compound for 48 hours. Compounds are tested at a single concentration, which is 10^-5 M for most compounds. The reported endpoint is percent growth (GI% or GIPRCNT), where numbers from 0 - 100% represent growth inhibition, and numbers from -100% - 0 represent cell death. For example, a value of 40 represents 60% growth inhibition. A value of 0 means no net growth occurred over the course of the experiment. A value of -40 indicates 40% of cells at the beginning of the experiment died by the end of the experiment. A value of -100 means all cells are dead at the end of the experiment.
NCI-60 Human Tumor Cell Lines Screen was performed using the standard one-dose NCI protocol, which is described in more detail at https://dtp.cancer.gov/discovery_development/nci-60/default.htm.
Compounds with GIPRCNT values below 10 were considered active. Activity score was based on GIPRCNT using the following formula: […]
Score is 0 for GIPRCNT values of 100 or above, 50 for GIPRCNT values of 0, and 100 for GIPRCNT values of -100.

SMILES | growth
O=[N+]([O-])c1ccc(-c2ncc(-c3ccc(Br)cc3)o2)cc1 | 97.3%
O=[N+]([O-])c1ccc(CO)cc1 | 104%
COc1ccccc1N1CCN(C(=S)Nc2ccccc2)CC1 | 108%
O=C1NC(=O)C2C(=O)NC(=O)C1C21CCc2ccccc21 (stereo not given) | 105%
OCc1cccc2ccccc12 | 109%
COc1ccc2c(c1)CCc1c-2n[nH]c1-c1[nH]nc2c1CCc1cc(OC)ccc1-2 | 77.3%
CCC/C=C(\C)C(C)(C#N)C(=O)OCC (stereo not given) | 107%
CC1(O)CCCCC1O (stereo not given) | 107%
O=C(O)CCC(=O)OC(C1CO1)C(OC(=O)CCC(=O)O)C1CO1 (stereo not given) | 107%
CN(c1ccccc1)c1ncnc2c1ncn2C | 103%
CCn1c(=O)n(C)c2c(=O)n(C)c(=O)n(C)c21 | 111%
CCCCC(O)c1ccccc1 (stereo not given) | 100%
CC1OC(Oc2c(-c3ccc(O)c(O)c3)oc3cc(O)cc(O)c3c2=O)C(O)C(O)C1O (stereo not given) | 105%
CC1CCC2C(C)(C)C3CC12CC1OC13C (stereo not given) | 99.3%
O=C(O)CCCCNC(=O)c1ccccc1 | 108%
Cc1ccc(Cl)cc1N1C(=O)CC(Sc2ccccc2N)C1=O (stereo not given) | 101%
CCCCNC(=O)C(=O)NCCCC | 108%
CSC(=N\N=C\c1ccc(N(C)C)cc1)/N=C/N(C)C | 107%
CC(=O)NCc1cc(C)c(C)cc1C | 106%
CCCCC/C=N/Nc1nc(C)cc(=O)[nH]1 | 107%

SMILES | growth
Cc1ccc(C)n1-c1ccsc1C(=O)NNC(=O)C(Cl)Cl | 96.9%
O=C1c2ccccc2C(=O)c2c1ccc(C(=O)O)c2[N+](=O)[O-] | 96%
C#CC(C(C)C)N(CCO)CCCC (stereo not given) | 101%
O=[N+]([O-])c1ccc(Cl)c(S(=O)(=O)O)c1 | 111%
Oc1ccc2c(c1)OCC1(O)Cc3cc(O)c(O)cc3C21 (stereo not given) | 38.2%
Nc1ccc(N)c([N+](=O)[O-])c1 | 112%
O=[N+]([O-])c1ccccc1S(=O)c1ccccc1[N+](=O)[O-] | 67%
CC1=NN(c2ccccc2)C(=O)/C1=C\N1CC(=O)NC1=S | 102%
CN(C)c1nc2c([nH]1)c(=O)n(C)c(=O)n2C | 112%
CC1CC(O)CC(C)(C)C1 (stereo not given) | 116%
CCC(C#N)(CC)c1ccccc1 | 113%
O=C(O)CSCSCC(=O)O | 99.6%
CCC/C=C(/C(C)=O)C(=O)OCC | 89.8%
CC(=O)Cc1cc(-c2cc(CC(C)=O)[nH]n2)n[nH]1 | 101%
CC(=O)N(C)c1ccc([N+](=O)[O-])cc1 | 119%
COC(=O)/C=C\C(=O)OC | 115%
O=C(O)/C=C/c1ccc2c(c1)CCC2 | 104%
Nc1ncnc2[nH]ncc12 | -5.84% (active)
O=C(/C=C/C(=O)c1ccccc1)c1ccccc1 | 108%
COc1nc(N)nc2c1ncn2C1OC(CO)CC1O (stereo not given) | 120%
